Data taken from the supplement of paper PMC11172423.
Unmarked numbers belong to inactive results.

What was measured:
[1] = system: Falciformispora senegalensis CBS197.79; experiment: growth relative to untreated control; higher = less inhibition, active = 20 or less
How it was run: (§1)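 In 96-well plates, suspended hyphal fragments of M. mycetomatis MM55 or F. senegalensis CBS197.79 were exposed to compound at 100 or 25 µM for 7 days at 37 °C. The suspension medium was colourless RPMI 1640 with L-glutamine and MOPS, adjusted to 68–72% transmission at 660 nm. Viability was measured with MTS (2 h, 490 nm) or resazurin (600 nm). Growth means metabolic activity compared with the untreated growth control after blank correction of both with medium plus dye.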

[2] = system: Madurella mycetomatis MM55; experiment: as above
How it was run: as §1

Compound | growth ([1]; 25 µM) | growth ([1]; 100 µM) | growth ([2]; 25 µM) | growth ([2]; 100 µM)
COc1ccc2nc3cc(Cl)ccc3c(Nc3cc(CN4CCCC4)c(O)c(CN4CCCC4)c3)c2n1 | 107% | 15% (active) |  | 
Cc1c(-c2ccc(-c3ccccc3F)cc2)nc2ccc(F)cc2c1C(=O)O | 103% | 98.6% |  | 
C/C=C/C[C@@H](C)[C@@H](O)[C@H]1C(=O)N[C@@H](CC)C(=O)N(C)CC(=O)N(C)[C@@H](CC(C)C)C(=O)N[C@@H](C(C)C)C(=O)N(C)[C@@H](CC(C)C)C(=O)N[C@@H](C)C(=O)N[C@H](C)C(=O)N(C)[C@H](CC(C)C)C(=O)N(C)[C@@H](CC(C)C)C(=O)N(C)[C@@H](C(C)C)C(=O)N1C | 113% | 94.5% |  | 
Cc1cc(Cl)ccc1NC(=S)N(C)C | 98.6% | 88.2% |  | 
CCCCc1nc(Cl)c(CO)n1Cc1ccc(-c2ccccc2-c2nn[nH]n2)cc1 | 105% | 105% |  | 
Cc1onc(-c2ccccc2)c1-c1ccc(S(N)(=O)=O)cc1 | 97% | 105% |  | 
CC(C)(C)c1nn(-c2ccc(Cl)cc2)c2[nH]c(=O)c(CNCc3ccc4c(c3)OCO4)cc12 | 72.1% | 66.3% |  | 
O=C(Nc1cnc2ccccc2c1)c1ccccc1C(=O)c1ccc(F)cc1 | 88.2% | 95.5% |  | 
CCN(CC)CCOc1ccc(C(O)(Cc2ccc(Cl)cc2)c2ccc(C)cc2)cc1 (stereo unspecified) | 7.03% (active) | 8.2% (active) |  | 
COc1ccc(-n2nc(C(N)=O)c3c2C(=O)N(c2ccc(N4CCCCC4=O)cc2)CC3)cc1 | 104% | 91.6% |  | 
FC(F)(F)c1ccc(CNc2ccc(Cc3c[nH]c4ncc(Cl)cc34)cn2)cn1 | 95.7% | 106% | 93.1% | 95.5%
CNc1ccc2cc(NC(=O)c3ccc(C(F)(F)F)c(Cl)c3)ccc2n1 | 69.4% | 104% |  | 
c1cc(-c2n[nH]c3ccc(-c4n[nH]c(C5CCCN5)n4)cc23)ccc1CNC1CC1 (stereo unspecified) | 88.8% | 84.8% |  | 
CC(C)c1cc(Oc2ccccc2)cc(C(C)C)c1NC(=S)NC(C)(C)C | 89.5% | 90.7% |  | 
CC(C)(C)Cn1c(N)nc2ccc(-c3[nH]c(C(C)(C)C)nc3-c3ccc(F)cc3)nc21 | 100% | 55% |  | 
O=C(c1ccc(Nc2nccc(-c3cc(Cl)cc(C(F)(F)F)c3)n2)cc1)N1CC2(COC2)C1 | 96% | 96.8% | 62.9% | 50.6%
Cc1ccc(C)c2sc(N(CCCn3ccnc3)C(=O)c3ccco3)nc12 | 38.5% | 30% |  | 
CS(=O)(=O)N1CCC(NC(=O)c2cc3ccc(C(F)(F)F)cc3[nH]2)CC1 | 90.8% | 84.8% |  | 
CC(C)(C)NCc1cc(Nc2ccnc3cc(Cl)ccc23)c2c(c1O)CCCC2 | 106% | 101% | 113% | 95.1%
CCN(CC)CCNc1nc(Nc2cccc(OC)c2)c2cnn(-c3ccccc3)c2n1 | 76.3% | 17.5% (active) | 5.18% (active) | 4.88% (active)
O=C1CN(C(=O)CCC2CCCC2)C(c2ccc(F)cc2)c2cc(Cl)ccc2N1 (stereo unspecified) | 71.2% | 74.3% | 69.6% | 94.9%
C[C@@H]1CS/C(=N\NC(=O)C(=O)[C@@H](NC(=O)C2CCCCCC2)C2CCOCC2)N1C | 95.5% | 98.8% | 88.8% | 93.2%
COC(=O)C1=C(C)NC(C)=C(C(=O)OC)C1c1ccccc1[N+](=O)[O-] | 98.9% | 41.1% | 89.7% | 4.04% (active)
Nc1nc(S)c2[nH]cnc2n1 | 106% | 103% | 71.8% | 92.8%
FC(F)(F)c1cc(Cl)cc(Nc2nc3cnc(NC4CCOCC4)nc3n2C2CCNCC2)c1 | 93.9% | 79.8% | 111% | 5.14% (active)
O=C(Nc1ccc([N+](=O)[O-])cc1Cl)c1cc(Cl)ccc1O | 0% (active) | 0% (active) | 4.63% (active) | 4.72% (active)

Compound | growth ([1]; 25 µM) | growth ([1]; 100 µM) | growth ([2]; 25 µM) | growth ([2]; 100 µM)
CC(=O)Nc1ccc(NC(=O)c2cc(-c3ccc(C)cc3O)n[nH]2)cc1 | 81.7% | 82.2% | 85.3% | 82.5%
CC(=O)[C@@]1(O)CC[C@H]2[C@H]3CCC4=CC(=O)CC[C@@]4(C)[C@H]3CC[C@@]21C | 92.2% | 106% | 80.2% | 83.8%
CN(C)CCN1CCCN(c2ccnc3ccsc23)CC1 | 90.2% | 99.7% | 76% | 79.5%
Clc1ccc2c(N3CCN(CCCN4CCN(c5ccnc6cc(Cl)ccc56)CC4)CC3)ccnc2c1 | 104% | 101% | 95.9% | 86.7%
CCOC(=O)c1c(CSc2ccccc2)n(C)c2cc(Br)c(O)c(CN(C)C)c12 | 103% | 97.8% | 98.5% | 75.4%
CCN(CC)C(=O)/C(C#N)=C/c1cc(O)c(O)c([N+](=O)[O-])c1 | 99% | 99.4% | 107% | 91.8%
CC(C)c1nc(CN(C)C(=O)N[C@H](C(=O)N[C@@H](Cc2ccccc2)C[C@H](O)[C@H](Cc2ccccc2)NC(=O)OCc2cncs2)C(C)C)cs1 | 101% | 104% | 74.1% | 82.2%
N#Cc1ccc(C/C(=N/NC(=O)Nc2ccc(OC(F)(F)F)cc2)c2cccc(C(F)(F)F)c2)cc1 | 97% | 96.1% | 98.2% | 91.3%
N#CC[C@H](C1CCCC1)n1cc(-c2ncnc3[nH]ccc23)cn1 | 110% | 103% | 76.6% | 92.4%
CCSC1CCCCC1NCCn1c(=O)oc2cccnc21 (stereo unspecified) | 91.3% | 90.9% | 37.9% | 93.1%
C[C@H](NC(=O)c1cc2c(F)cccc2[nH]1)c1ccccc1 | 84.1% | 68.4% | 20.7% | 7.43% (active)
Cc1nc(NC2(c3ccc(C#N)cc3)CC2)nc(NCC2COC2)c1C | 97.1% | 96.2% | 87.8% | 22.3%
Cc1cccnc1Nc1cn2cc(-c3ccnc(OC(C)C)n3)ccc2n1 | 101% | 91% | 36.1% | 6.2% (active)
NC(=O)c1cccc(CN2Cc3ccccc3OC3(CCN(Cc4c[nH]c5cnccc45)CC3)C2)c1 | 85% | 96.6% | 54.2% | 71.2%
Clc1ccc2ncc(-c3cccc(NC4CCNC4)n3)n2c1 (stereo unspecified) | 92% | 83.1% | 78.8% | 56.6%
Cc1cc(C)c(Nc2ccnc(Nc3ccc(C#N)cc3)n2)c(C)c1 | 103% | 99.4% | 92.4% | 86.6%
O=C(Nc1ncccc1O)c1ccc(S(=O)(=O)NCCc2cccs2)cc1 | 88.7% | 88.7% | 128% | 70.6%
COC(=O)N[C@H](C(=O)N[C@@H](Cc1ccccc1)[C@@H](O)CN(Cc1ccc(-c2ccccn2)cc1)NC(=O)[C@@H](NC(=O)OC)C(C)(C)C)C(C)(C)C | 114% | 108% | 88.9% | 105%
CCSc1ccc2c(c1)N(CCCN1CCN(C)CC1)c1ccccc1S2 | 7.2% (active) | 11.7% (active) | 3.68% (active) | 3.76% (active)
Fc1cccc(-c2ccc3c(c2)CC(NCc2c[nH]c4cnccc24)C3)c1 (stereo unspecified) | 6.11% (active) | 14.3% (active) | 5.29% (active) | 5.16% (active)
CC(=O)N1CCN(c2ccc(OC[C@H]3CO[C@](Cn4ccnc4)(c4ccc(Cl)cc4Cl)O3)cc2)CC1 | 31.6% | 12.3% (active) | 3.29% (active) | 3.16% (active)
CC1(O)CN(C(=O)c2cccc(NC(=O)c3ccc(Nc4ccccn4)cc3)c2)C1 | 106% | 107% | 55.8% | 141%
O=C(Nc1ccc(Cl)c(C(F)(F)F)c1)Nc1ccc(Cl)c(C(F)(F)F)c1 | 99.4% | 88.1% | 43.5% | 49.6%
Cn1ccnc1SCC(=O)Nc1ccc(C(=O)Nc2ncccc2O)cc1 | 87.2% | 79.4% | 102% | 64.9%
CC(C)Nc1ncc2nc(Nc3cc(Cl)cc(C(F)(F)F)c3)n(C3CCNCC3)c2n1 | 90.2% | 69.2% | 118% | 4.67% (active)
c1ccc(-c2ccnc(C3CCN(CC45CNCC4C5)CC3)n2)cc1 (stereo unspecified) | 82.4% | 91.2% | 71.4% | 134%
